In the library only some 2.3% were active in any assay of this set; here they are far more common.
FBPA coupling cs: coupling enzyme interference in Giardia aldolase counter-screen; coupling enzyme system counterscreen, AmpLite Red fluorescence; activity change, negative = inhibition, % at 58.2 µM, hits read low; actives 0.67% (n = 290,000); AID 2472; in the data active = activity change below about -30%
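Activity here indicates interference with the coupling reaction, not aldolase inhibition. Compounds at 57.5 uM final met coupling enzymes for 10 min at RT; substrate and AmpLite Red detection followed, with a 525/598 nm fluorescence read after 20 min.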
Tau fibril ThT: tau fibrillization inhibition (ThT binding); recombinant tau K18 P301L, heparin-induced fibrillization, ThT fluorescence; Potency, µM (highest dose often 57.4 µM), without a hit: top-dose activity, negative = inhibition, most hits filed as inhibitors; actives 2.1% (n = 270,000); AID 1460; also: potency is read from the fitted curve at half-maximal effect; nearly all actives have a fitted effect of over 55% in size
Target sequence (P10636 561-689 P618L limits assumed): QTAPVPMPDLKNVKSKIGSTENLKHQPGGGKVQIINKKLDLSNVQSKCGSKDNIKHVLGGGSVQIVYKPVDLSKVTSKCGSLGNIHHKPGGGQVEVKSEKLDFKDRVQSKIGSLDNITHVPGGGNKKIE
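Recombinant human tau K18 fragment […] carrying P301L, 15 uM unlabeled plus 0.24 uM Alexa 594-labeled, was fibrillized with 20 uM heparin in 100 mM sodium acetate pH 7 for 6 hr at 37 C; 30 uM ThT fluorescence read after 1 hr.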
USP1 inh: blocks the human USP1/UAF1 deubiquitinase complex | O94782 | recombinant USP1/UAF1, Ub-Rhodamine cleavage fluorescence | Potency, µM (titrated, usually from 57.1 µM), inactives show at the highest dose activity change, negative = inhibition, actives largely listed as inhibitors | actives 0.23% (n = 390,000); also: potency is read from the fitted curve at half-maximal effect; nearly all actives have a fitted effect of over 60% in size
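In this screen, compounds sit with the deubiquitinase complex (1nM) for 15 min at room temperature before Ub-Rho is added at 150nM final. Fluorescence rise is then followed for 6 reads every 60 seconds.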
Tau fibril FP: tau fibrillization inhibition (FP); P10636; K18 P301L tau heparin fibrillization, Alexa594 FP, 6 h; Potency, µM (top dose mostly 57.7 µM), inactives show at the highest dose activity, negative = inhibition, hits mostly inhibitors; actives 0.39% (n = 280,000); AID 1468; also: potency is read from the fitted curve at half-maximal effect; nearly all actives have a fitted effect of over 55% in size
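Recombinant K18 P301L […], labeled with Alexa 594 at 0.24 uM over 15 uM unlabeled; heparin inducer 20 uM final; 37 C, 6 hr; FP endpoint.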
Tau fluor counter: counter-screen for tau fibril formation inhibitors. Potency, µM (series often up to 57.7 µM), without a hit: at the top dose activity change, negative = decrease. tau K18 P301L (four-repeat tau fragment) Alexa594 fluorescence, heparin fibrillization. actives 0.93% (n = 280,000); also: potency is read from the fitted curve at half-maximal effect; nearly all actives have a fitted effect of over 55% in size
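Human K18 P301L tau (15 uM unlabeled plus 0.24 uM Alexa 594-labeled, final) in 100 mM sodium acetate pH 7 was mixed with compound and 20 uM heparin and incubated 6 hr at 37 C.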
The depositor's hits bear a star; ? = inconclusive; · = no result given; ! = repeats disagree; [ ] = another dose, or the depositor's remark. Unless noted, calls follow the shape of the dose curve; as a rule, active = well fitted curve in the direction sought with a large enough effect; inconclusive = small, poorly fitted or top-dose-only effect, or another doubt; inactive = no such curve, though single readings can be large; an effect the other way counts as inactive or inconclusive. % is scaled to controls: 0 for no effect and ±100 for the full control effect.

SMILES	FBPA coupling cs	Tau fibril ThT	USP1 inh	Tau fibril FP	Tau fluor counter
Cc1ccc(-c2cc3ncc(C(=O)c4cc(Cl)c(C)cc4O)cn3n2)cc1	·	-14%	-22%	?	-15%
COc1ccc(S(=O)(=O)N2CCC(C(=O)Nc3ccc(Oc4ccccc4)cc3)CC2)cc1OC	·	-1%	-18%	?	?
O=C(Nc1ccc(C(=O)O)cc1)/C(=C\C=C\c1ccccc1)NC(=O)c1ccccc1Cl	·	·	-9%	·	·
CN(C)S(=O)(=O)c1cccc(NC(=S)NCc2ccco2)c1	10	-9%	-27%	-12%	-13%
c1ccc(Nc2cccc(Nc3ccccc3)n2)cc1	-6	14µM*	-9%	3%	13µM*[quencher]
CCOC(=O)c1c(C)oc2c1c(C(c1ccncc1)N1CCOCC1)c(O)c1ccccc12 (configuration not stated)	-48*	14µM*	?	2%	?
O=C(Nc1ccc2oc(-c3cc(Br)ccc3Cl)nc2c1)c1cc2ccccc2o1	·	?	?	-2%	?
CC(C)CCNC(=O)c1c[nH]c2ccc(S(=O)(=O)Nc3cccc(C(F)(F)F)c3)cc2c1=O	·	6%	5%	14µM*	?
O=C(O)c1ccc2nc(-c3ccco3)c(-c3ccco3)nc2c1	-35*	7.9µM*	-26%	10µM*	?
N#CCCN1CCN(C(=S)c2ccc(-c3ccc(Cl)cc3)o2)CC1	-10	20µM*	-11%	5%	-23%
Cc1ccc2nc(-c3cccc(S(=O)(=O)N(C)C)c3)cn2c1	-32*	-6%	-23%	3%	-8%
O=C1CC(/C=C/c2ccccn2)=Nc2ccccc2N1	1	?	-17%	4%	-12%
Cn1c2c(c(=O)[nH]c1=O)C(c1ccc(O)cc1)C1=C(N2)c2ccccc2C1=O (configuration not stated)	-4	22µM*	?	4%	?
O=C(O)/C=C1\NC(=O)c2ccccc21	7	-17%	-13%	5%	-11%
CCn1c(CNC(=O)C23CC4CC(CC(C4)C2)C3)nnc1SCC(=O)Nc1ccccc1	·	-1%	-13%	-2%	-13%
CS(=O)(=O)NCCc1csc2nc(-c3ccccc3)nn12	·	0%	1%	-3%	-5%
O=c1[nH]c(CSc2nnc(Cc3ccccc3)o2)nc2ccccc12	0	-4%	2%	-9%	-11%
O=C(CSc1nnnn1C1CCCCC1)N1CCN(C(=O)c2ccco2)CC1	5	3.5µM*	-13%	9%[2.34 µM]	-54%
N=C1CCC(=N)c2c1c(O)c1ccccc1c2O	-32*	13µM*	25µM*	25µM*	?
COC(=O)c1cc(NC(=O)c2ccc(OC)cc2)c(=O)oc1C	0	?	-13%	2%	-6%
Cc1ccc(OCC(=O)Nc2ccccc2C(=O)OCc2cc(=O)n3c(C)csc3n2)cc1	·	-12%	5%	-1%	-14%
COc1c(O)c(O)cc2c1oc1c3cc(C)ccc3oc(=O)c21	0	8.9µM*	·	?	10µM*[quencher]
C/C=C1\COC(C(=O)NCCOCCO)(C(F)(F)F)C=C1C=C1CCCCC1 (configuration not stated)	0	·	·	·	·
CCc1ccc2[nH]cc(S(=O)(=O)c3ccc(C(C)C)cc3)c(=O)c2c1	·	6%	-9%	?	?
CC(=O)C(C(C)=O)c1c(Cl)c(O)c(O)c2c(C(=O)c3ccccc3)coc12	-12	16µM*	-5%	?	?
SMILES	FBPA coupling cs	Tau fibril ThT	USP1 inh	Tau fibril FP	Tau fluor counter
CCN1C(=O)/C(=C/c2ccc(C)o2)N(C)C1=S	-11	22µM*	-1%	?	-20%
COc1ccc(NC(=O)c2oc3ccccc3c2NC(=O)Cc2ccc(F)cc2)c(OC)c1	·	-6%	-19%	-8%	-28%
COc1cccc(N2CCN(C(=O)CCS(=O)(=O)c3ccc4c(c3)CC(=O)N4C)CC2)c1	·	-12%	-16%	-1%	-4%
COc1cccc(N2CCN(C(=O)c3cccc(NC(=O)c4nsc5ccccc45)c3)CC2)c1	·	-17%	-16%	10%	?
CC(C)CCSc1cc(NCCO)c([N+](=O)[O-])c2nonc12	-16	?	-23%	2%	-30%
COc1cc(/C=C/C(=O)O)ccc1OS(=O)(=O)c1c(C)c(C)cc(C)c1C	·	·	-9%	·	·
OCCNc1c2ccccc2nc2ccccc12	0	-16%	-14%	-9%	-19%
O=C(Nc1ccc(Cl)cc1)c1cnn2c1NC(c1ccccc1)=CC2c1ccccc1 (configuration not stated)	·	?	?	?	10µM*[quencher]
COc1ccc(N=Cc2c(O)ccc3ccccc23)cc1	-23	8.9µM*	?	-7%	?
COc1cc(NS(=O)(=O)c2ccc3[nH]c4c(c3c2)CCCCCC4)cc(OC)c1	·	-7%	?	-5%	8.9µM*[quencher]
COc1cc(N)c(Cc2nccc3cc(OC)c(OC)cc23)cc1OC	-31*	?	?	-8%	-27%
COC(=O)c1sccc1NC(=O)Nc1cccc([N+](=O)[O-])c1	-4	·	-24%	·	·
COc1ccc2c(c1)O[C@@H](c1cccc(C(F)(F)F)c1)[C@H](OC(=O)NS(=O)(=O)c1ccc(C)cc1)C2=O	1	-13%	·	-3%	-11%
Cc1nn(-c2ccccc2)c2c1C1(C(=O)N(C)c3ccccc31)C(C#N)=C(N)O2 (configuration not stated)	-44*	22µM*	-13%	?	?
Nc1ccccc1N=Nc1ccccc1N	1	·	?	·	·
Cc1nc2ccccc2nc1N/N=C/c1ccc(O)cc1	-1	14µM*	-13%	12%	?
NC(=O)c1sc(=S)n2c1[nH]c(=O)c1sccc12	5	11µM*	-21%	1%	-26%
CC(=O)NN1C(=O)/C(=C/c2ccc(Br)o2)SC1=S	-10	16µM*	-23%	?	?
COc1ccc(-c2nc(N=Nc3ccc(O)cc3)n[nH]2)cc1	-5	2.8µM*	-15%	1%	-20%
N#Cc1cc(Sc2ccccn2)c([N+](=O)[O-])cc1C#N	-22	14µM*	-21%	-17%	?
Cc1cc(NC(=O)Nc2nnc(N(C)Cc3ccccc3)s2)ccc1Br	·	-13%	32µM*	-4%	-13%
COc1ccccc1Nc1nc(-c2sc(NC(=O)c3ccc([N+](=O)[O-])cc3)nc2C)cs1	0	3.5µM*	·	?	10µM*[quencher]
Clc1ccc(N/N=C/c2cccnc2)cc1	-2	?	-3%	12%	16µM*[quencher]
N[C@@H](Cc1c[nH]c2ccc(O)cc12)C(=O)O	·	28µM*	-8%	?	?
